Data as given in PubChem BioAssay.
For some assays here: Results with a measured potency or affinity are listed apart. Calls of active or inactive are those of the source.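 The calls were made as follows, unless noted: active = earlier screen potentiator hit that boosts the TRPC4 ion channel at some dose, with a dose response; inactive = no potentiation, no dose response, or not a prior hit.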

Legend:
[1] = system: TRPC4 beta (transient receptor potential cation channel C4), mouse; assay: TRPC4 cation channel opening, retest – cell-based, Fluo4 calcium, HEK293 TRPC4beta/mu-opioid, duplicates, 10 µM, confirmation (AID 2426;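 active = fluorescence ratio normalized to control raised more than 50% in primary screen plus both repeat runs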;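 as to activation: percent rise of integrated ratio over buffer wells lacking compound which define 0%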); conditions: Fluo4 calcium fluorescence, at 10 µM; active compounds read high
[2] = system: transient receptor potential cation channel C4 beta (TRPC4), mouse; assay: TRPC4 cation channel opening, second retest – cell-based, second round, Fluo4, HEK293 TRPC4beta/mu-opioid, 1 µM, confirmation (AID 2461;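 active = primary screen active and over 50% activation in each of two duplicate runs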;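 as to activation: 0% = wells without test compound as baseline of integrated fluorescence ratio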); conditions: Fluo4 calcium fluorescence, at 1 µM; active compounds read high
[3] = system: TRPC4 (transient receptor potential cation channel C4 beta), mouse; assay: potentiation of DAMGO EC20 TRPC4 response – cell-based, second round, Fluo-4, HEK293 TRPC4beta/mu-opioid, 1 µM, confirmation (AID 2554;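 active = primary screen hit whose fluorescence ratio, in both repeats, exceeds the weak agonist control mean by 3 SD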); conditions: DAMGO EC20, Fluo-4 calcium flux, at 1 µM; active compounds read high
[4] = system: TRPC4 beta (transient receptor potential cation channel C4), mouse; assay: potentiation of DAMGO EC20 TRPC4 response – cell-based, Fluo-4, HEK293 TRPC4beta/mu-opioid, confirmation (AID 2555;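 active = primary screen hit whose calcium fluorescence ratio, in both repeats, exceeds the weak agonist control mean by 3 SD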); conditions: DAMGO EC20, Fluo-4 calcium flux, at 10 µM; active compounds read high
[5] = target: Short transient receptor potential channel 4 (Mus musculus) (UniProt Q9QUQ5); assay: blockers of DAMGO-evoked TRPC4 calcium flux – cell-based, Fluo4, HEK293 TRPC4beta/mu-opioid, confirmation (AID 2636;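 active = calcium signal cut by more than 3 SD below the full-agonist control yet still positive, in both repeats and the earlier primary screen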); conditions: at 10 µM; active compounds read high
[6] = target: Short transient receptor potential channel 4 (Mus musculus) (UniProt Q9QUQ5); assay: blockers of DAMGO-evoked TRPC4 calcium flux – cell-based, second round, Fluo4, HEK293 TRPC4beta/mu-opioid, 1 µM, confirmation (AID 2637;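 active = calcium signal ratio cut to more than 3 SD under the fully stimulated control mean yet still positive, in both repeats and the primary screen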); conditions: at 1 µM; active compounds read high
[7] = target: Short transient receptor potential channel 4 (Mus musculus) (UniProt Q9QUQ5); assay: potentiation of DAMGO-evoked TRPC4 calcium signal – cell-based, HEK293 TRPC4/mu-opioid, Fluo-4 calcium, EC20 DAMGO, dose response (AID 434941);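 also: calcium entry triggered by an EC20 dose of DAMGO at the co-expressed mu-opioid receptor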
[8] = target: Short transient receptor potential channel 4 (Mus musculus) (UniProt Q9QUQ5); assay: block of DAMGO-driven TRPC4 calcium entry – cell-based, HEK293 TRPC4/mu-opioid, Fluo-4 calcium, dose response (AID 434942;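 active = primary screen inhibitor hit that blocks the TRPC4 channel at some tested dose, yielding a dose curve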)
[9] = target: Short transient receptor potential channel 6 (Mus musculus) (UniProt Q61143); assay: TRPC6 blockade by TRPC4 inhibitor hits – cell-based, HEK293, membrane potential dye, duplicate, selectivity assay for TRPC4 inhibitor project, confirmation (AID 434948;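 active = active in primary screen and both duplicates, each dropping signal beyond three positive-control SD with fluorescence still positive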); conditions: HEK293 TRPC6, membrane potential dye fluorescence, at 10 µM, stimulated with maximal-effect acetylcholine; active compounds read high
[10] = target: Short transient receptor potential channel 6 (Mus musculus) (UniProt Q61143); assay: TRPC6 opening by TRPC4 activator hits – cell-based, HEK293, membrane potential dye, duplicate, selectivity assay for TRPC4 activator project, confirmation (AID 434950;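 active = membrane potential signal rise above negative control mean plus 3 SD in both duplicates, also active in the earlier TRPC4 screen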;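 as to activation: 0% = buffer only wells and 100% = acetylcholine maximal-effect wells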); conditions: HEK293 TRPC6, membrane potential fluorescence, at 10 µM; activation: active compounds read high; outcome: activation
[11] = target: Short transient receptor potential channel 6 (Mus musculus) (UniProt Q61143); assay: positive modulators of mouse TRPC6 channel – HEK293 cells, membrane potential dye, duplicate, selectivity assay for TRPC4 potentiator project, confirmation (AID 434952;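 active = compound raising the membrane signal above positive-control mean plus 3 SD in both repeats, and a primary screen hit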); conditions: HEK293 TRPC6, membrane potential dye fluorescence, at 10 µM, maximal acetylcholine added after compound; active compounds read high
[12] = target: Short transient receptor potential channel 4 (Mus musculus) (UniProt Q9QUQ5); assay: calcium flux activators in TRPC4/5HT1a cells, counter-screen for TRPC4 activator project, cell-based, second counter screen, HEK293 TRPC4/5HT1a, Fluo-4 (AID 434977;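 active = calcium signal rise above buffer-control mean plus 5 SD in both duplicates, and also a hit in the primary screen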;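 as to activation: plate controls were assay buffer for no effect and maximal serotonin response for full effect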); conditions: Fluo-4 calcium flux, at 10 µM; active compounds read high
[13] = serotonin-gated TRPC4 signal block – cell-based, second counter screen, HEK293 TRPC4/5HT1a, Fluo-4, counter-screen for TRPC4 inhibitor project, confirmation (AID 434978;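 active = primary screen active whose calcium signal fell more than 3 SD beyond the full-serotonin control mean in both duplicate plates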;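 also: serotonin given first at submaximal then at maximal dose after compound preincubation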); conditions: Fluo-4 calcium flux, at 10 µM, serotonin added to trigger calcium flux; active compounds read high
[14] = system: TRPC4 (mouse), co-expressed with 5HT1a in HEK293; assay: enhancement of serotonin-evoked TRPC4 response – cell-based, second counter screen, HEK293 TRPC4/5HT1a, Fluo-4, counter-screen for TRPC4 potentiator project, confirmation (AID 434979;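 active = signal rise over 3 SD above mean of control wells given weak agonist, in both repeats and first screen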); conditions: Fluo-4 calcium flux, at 10 µM, serotonin added at its EC20 dose; active compounds read high
[15] = nonspecific calcium rise without TRPC4 – cell-based, HEK293 mu-opioid receptor line, counter-screen for TRPC4 activator project, confirmation (AID 449723;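 active = hit in primary screen, with calcium signal over 5 SD above buffer well mean in both duplicates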;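 also: counter screen cells carry the mu-opioid receptor alone and lack TRPC4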); conditions: HEK293 mu-opioid cells, Fluo-4 calcium fluorescence, at 10 µM; active compounds read high
[16] = nonspecific potentiation of DAMGO calcium response – cell-based, HEK293 mu-opioid receptor line, counter-screen for TRPC4 allosteric potentiator project, confirmation (AID 449724;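 active = calcium signal rise more than 3 SD above the low-dose agonist control mean, in both duplicate plates and the primary screen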;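 also: HEK293 cells carrying mu-opioid receptor only with no TRPC4 channel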); conditions: HEK293 mu-opioid receptor cells, Fluo-4 calcium flux, at 10 µM, compound added before EC20 DAMGO stimulus; active compounds read high

Short transient receptor potential channel 6 (Mus musculus), sequence (Q61143 whole entry, looked up): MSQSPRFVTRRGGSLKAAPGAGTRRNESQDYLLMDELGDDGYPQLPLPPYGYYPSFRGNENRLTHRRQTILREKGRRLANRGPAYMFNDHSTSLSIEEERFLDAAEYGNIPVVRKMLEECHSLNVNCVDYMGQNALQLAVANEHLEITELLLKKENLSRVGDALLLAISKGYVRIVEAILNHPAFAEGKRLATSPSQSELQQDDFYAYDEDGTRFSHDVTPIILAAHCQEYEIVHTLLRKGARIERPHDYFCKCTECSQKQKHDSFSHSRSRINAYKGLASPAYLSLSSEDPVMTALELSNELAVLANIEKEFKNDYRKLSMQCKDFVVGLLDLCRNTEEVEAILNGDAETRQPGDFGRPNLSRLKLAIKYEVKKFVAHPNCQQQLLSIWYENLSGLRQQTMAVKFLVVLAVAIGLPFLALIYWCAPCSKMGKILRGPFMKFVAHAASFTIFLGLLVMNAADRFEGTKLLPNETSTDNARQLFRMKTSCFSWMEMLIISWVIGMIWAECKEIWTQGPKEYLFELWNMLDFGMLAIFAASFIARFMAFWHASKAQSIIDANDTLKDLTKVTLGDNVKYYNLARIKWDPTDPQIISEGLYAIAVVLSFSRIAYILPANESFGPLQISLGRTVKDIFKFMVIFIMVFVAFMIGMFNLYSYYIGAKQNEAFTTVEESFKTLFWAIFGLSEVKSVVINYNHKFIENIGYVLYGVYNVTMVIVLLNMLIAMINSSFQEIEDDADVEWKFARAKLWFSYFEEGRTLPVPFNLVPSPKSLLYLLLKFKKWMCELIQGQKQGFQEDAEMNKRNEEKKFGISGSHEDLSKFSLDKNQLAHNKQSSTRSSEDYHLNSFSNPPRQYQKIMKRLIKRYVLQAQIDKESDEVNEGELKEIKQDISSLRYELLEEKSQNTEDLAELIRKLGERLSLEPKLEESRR
Short transient receptor potential channel 4 (Mus musculus), sequence (Q9QUQ5 whole entry, looked up): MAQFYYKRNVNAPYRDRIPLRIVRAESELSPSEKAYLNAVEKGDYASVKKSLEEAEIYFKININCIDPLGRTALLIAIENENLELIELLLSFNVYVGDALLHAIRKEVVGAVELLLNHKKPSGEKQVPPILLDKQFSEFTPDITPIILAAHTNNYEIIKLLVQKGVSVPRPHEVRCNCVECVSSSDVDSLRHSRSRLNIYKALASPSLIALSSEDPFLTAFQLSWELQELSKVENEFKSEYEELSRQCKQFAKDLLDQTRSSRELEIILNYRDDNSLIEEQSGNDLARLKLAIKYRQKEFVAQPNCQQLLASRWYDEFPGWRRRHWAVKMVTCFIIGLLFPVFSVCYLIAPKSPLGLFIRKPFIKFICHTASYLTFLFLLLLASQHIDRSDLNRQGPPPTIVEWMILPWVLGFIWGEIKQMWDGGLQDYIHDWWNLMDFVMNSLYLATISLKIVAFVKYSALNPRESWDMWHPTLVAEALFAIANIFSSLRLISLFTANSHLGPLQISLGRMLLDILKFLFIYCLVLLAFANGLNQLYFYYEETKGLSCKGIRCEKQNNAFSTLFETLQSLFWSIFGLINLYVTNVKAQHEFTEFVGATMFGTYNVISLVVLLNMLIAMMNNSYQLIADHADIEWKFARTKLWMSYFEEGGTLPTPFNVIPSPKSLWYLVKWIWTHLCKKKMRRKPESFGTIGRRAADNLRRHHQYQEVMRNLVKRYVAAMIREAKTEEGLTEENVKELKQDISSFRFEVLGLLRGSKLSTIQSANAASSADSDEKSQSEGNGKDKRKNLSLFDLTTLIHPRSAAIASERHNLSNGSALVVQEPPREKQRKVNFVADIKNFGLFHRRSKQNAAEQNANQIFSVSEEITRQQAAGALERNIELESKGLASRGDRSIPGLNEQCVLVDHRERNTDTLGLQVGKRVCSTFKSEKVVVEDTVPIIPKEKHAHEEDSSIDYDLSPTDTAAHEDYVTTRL

Compound: CN(C)CCCN(C(=O)c1ccc(S(=O)(=O)N2CCOCC2)cc1)c1nc2ccc(F)cc2s1
- activation [1]: 104% (active)
- outcome [2]: inactive
- outcome [3]: inactive
- outcome [4]: inactive
- outcome [5]: inactive
- outcome [6]: inactive
- outcome [7]: inactive
- outcome [8]: inactive
- outcome [9]: inactive
- outcome [10]: inactive
- outcome [11]: inactive
- outcome [12]: inactive
- outcome [13]: inactive
- outcome [14]: inactive
- outcome [15]: inactive
- outcome [16]: inactive

Compound: COc1ccc(C(=O)NC(=S)NNC(=O)c2c(-c3ccccc3)noc2C)cc1OC
- outcome [1]: inactive
- outcome [2]: inactive
- outcome [3]: inactive
- outcome [4]: inactive
- outcome [5]: inactive
- outcome [6]: inactive
- outcome [7]: inactive
- outcome [8]: inactive
- outcome [9]: inactive
- activation [10]: 39% (active)
- outcome [11]: inactive
- activation [12]: 24.4% (active)
- outcome [13]: inactive
- outcome [14]: inactive
- outcome [15]: inactive
- outcome [16]: inactive

Compound: COc1ccc(/C=C/CN2CCCC(C(=O)c3ccc(OC)c(F)c3)C2)cc1 (configuration not stated)
- outcome [1]: inactive
- outcome [2]: inactive
- outcome [3]: inactive
- outcome [4]: inactive
- outcome [5]: inactive
- outcome [6]: inactive
- outcome [7]: inactive
- outcome [8]: inactive
- outcome [9]: inactive
- activation [10]: 33% (active)
- outcome [11]: inactive
- outcome [12]: inactive
- outcome [13]: inactive
- outcome [14]: inactive
- outcome [15]: inactive
- outcome [16]: inactive

Compound: CN1CCCC(OC(=O)c2cc(Cl)cc(Cl)c2)C1 (configuration not stated)
- activation [1]: 186% (active)
- activation [2]: 112% (active)
- outcome [3]: inactive
- outcome [4]: inactive
- outcome [5]: inactive
- outcome [6]: inactive
- outcome [7]: inactive
- outcome [8]: inactive
- outcome [9]: inactive
- activation [10]: 38.5% (active)
- outcome [11]: inactive
- activation [12]: 67.9% (active)
- outcome [13]: inactive
- outcome [14]: inactive
- outcome [15]: inactive
- outcome [16]: inactive

Compound: COc1ccc(-c2cc(C(=O)NCC(c3ccccc3)N(C)C)c3ccccc3n2)cc1OC (configuration not stated)
- activation [1]: 98% (active)
- outcome [2]: inactive
- outcome [3]: inactive
- outcome [4]: inactive
- outcome [5]: inactive
- outcome [6]: inactive
- outcome [7]: inactive
- outcome [8]: inactive
- outcome [9]: inactive
- outcome [10]: inactive
- outcome [11]: inactive
- outcome [12]: inactive
- outcome [13]: inactive
- outcome [14]: inactive
- outcome [15]: inactive
- outcome [16]: inactive

Compound: c1ccc(Nc2nc(Nc3ccccc3)nc(N3CCNCC3)n2)cc1
- activation [1]: 159% (active)
- outcome [2]: inactive
- outcome [3]: inactive
- outcome [4]: inactive
- outcome [5]: inactive
- outcome [6]: inactive
- outcome [7]: inactive
- outcome [8]: inactive
- outcome [9]: inactive
- activation [10]: 35.5% (active)
- outcome [11]: inactive
- activation [12]: 56.1% (active)
- outcome [13]: inactive
- outcome [14]: inactive
- outcome [15]: inactive
- outcome [16]: inactive

Compound: C=CCn1c(CCNC(=O)c2ccco2)nc2ccccc21
- activation [1]: 165% (active)
- activation [2]: 70% (active)
- outcome [3]: inactive
- outcome [4]: inactive
- outcome [5]: inactive
- outcome [6]: inactive
- outcome [7]: inactive
- outcome [8]: inactive
- outcome [9]: inactive
- outcome [10]: inactive
- outcome [11]: inactive
- activation [12]: 55% (active)
- outcome [13]: inactive
- outcome [14]: inactive
- outcome [15]: inactive
- outcome [16]: inactive

Compound: CN(C)c1ccc(NC(=S)N2CCN(c3ncc(C(F)(F)F)cc3Cl)CC2)cc1
- activation [1]: 112% (active)
- outcome [2]: inactive
- outcome [3]: inactive
- outcome [4]: inactive
- outcome [5]: inactive
- outcome [6]: inactive
- outcome [7]: inactive
- outcome [8]: inactive
- outcome [9]: inactive
- activation [10]: 27.5% (active)
- outcome [11]: inactive
- activation [12]: 54.3% (active)
- outcome [13]: inactive
- outcome [14]: inactive
- outcome [15]: inactive
- outcome [16]: inactive

Compound: COc1ccc(C(CCNCc2ccc(N(C)C)cc2)c2ccccc2OC)cc1 (configuration not stated)
- activation [1]: 133% (active)
- outcome [2]: inactive
- outcome [3]: inactive
- outcome [4]: inactive
- outcome [5]: inactive
- outcome [6]: inactive
- outcome [7]: inactive
- outcome [8]: inactive
- outcome [9]: inactive
- outcome [10]: inactive
- outcome [11]: inactive
- activation [12]: 8.8% (active)
- outcome [13]: inactive
- outcome [14]: inactive
- outcome [15]: inactive
- outcome [16]: inactive

Compound: O=C(NCc1cccnc1)C1CCCN(Cc2cnn(-c3ccccc3)c2-n2cccc2)C1 (configuration not stated)
- activation [1]: 83% (active)
- outcome [2]: inactive
- outcome [3]: inactive
- outcome [4]: inactive
- outcome [5]: inactive
- outcome [6]: inactive
- outcome [7]: inactive
- outcome [8]: inactive
- outcome [9]: inactive
- activation [10]: 46% (active)
- outcome [11]: inactive
- activation [12]: 16.2% (active)
- outcome [13]: inactive
- outcome [14]: inactive
- outcome [15]: inactive
- outcome [16]: inactive

Compound: Cc1nc(NCC(c2ccccc2)N(C)C)c2c(C)c(C)sc2n1 (configuration not stated)
- activation [1]: 204% (active)
- activation [2]: 78% (active)
- outcome [3]: inactive
- outcome [4]: inactive
- outcome [5]: inactive
- outcome [6]: inactive
- outcome [7]: inactive
- outcome [8]: inactive
- outcome [9]: inactive
- outcome [10]: inactive
- outcome [11]: inactive
- activation [12]: 27.8% (active)
- outcome [13]: inactive
- outcome [14]: inactive
- outcome [15]: inactive
- outcome [16]: inactive

Compound: O=C(c1cccs1)N1CCN(c2ncc(Br)cn2)CC1
- activation [1]: 215% (active)
- activation [2]: 91% (active)
- outcome [3]: inactive
- outcome [4]: inactive
- outcome [5]: inactive
- outcome [6]: inactive
- outcome [7]: inactive
- outcome [8]: inactive
- outcome [9]: inactive
- activation [10]: 35.5% (active)
- outcome [11]: inactive
- activation [12]: 79.8% (active)
- outcome [13]: inactive
- outcome [14]: inactive
- outcome [15]: inactive
- outcome [16]: inactive

Compound: CC(C)(C)c1ccccc1NC(=O)NC1CCN(Cc2c(F)cccc2Cl)CC1
- activation [1]: 121% (active)
- outcome [2]: inactive
- outcome [3]: inactive
- outcome [4]: inactive
- outcome [5]: inactive
- outcome [6]: inactive
- outcome [7]: inactive
- outcome [8]: inactive
- outcome [9]: inactive
- activation [10]: 36% (active)
- outcome [11]: inactive
- activation [12]: 71.5% (active)
- outcome [13]: inactive
- outcome [14]: inactive
- outcome [15]: inactive
- outcome [16]: inactive

Compound: COc1ccc(-n2cc(CNCCc3ncc(C)[nH]3)c(-c3ccccc3Cl)n2)cc1
- activation [1]: 214% (active)
- outcome [2]: inactive
- outcome [3]: inactive
- outcome [4]: inactive
- outcome [5]: inactive
- outcome [6]: inactive
- outcome [7]: inactive
- outcome [8]: inactive
- outcome [9]: inactive
- activation [10]: 30% (active)
- outcome [11]: inactive
- outcome [12]: inactive
- outcome [13]: inactive
- outcome [14]: inactive
- outcome [15]: inactive
- outcome [16]: inactive

Compound: CNCCCOc1ccc2c(c1)CCC2
- activation [1]: 75% (active)
- outcome [2]: inactive
- potentiation [3]: 24% (active)
- potentiation [4]: 29% (active)
- outcome [5]: inactive
- outcome [6]: inactive
- outcome [7]: inactive
- outcome [8]: inactive
- outcome [9]: inactive
- activation [10]: 57% (active)
- outcome [11]: inactive
- activation [12]: 16.2% (active)
- outcome [13]: inactive
- outcome [14]: inactive
- outcome [15]: inactive
- outcome [16]: inactive

Compound: Cc1sc2ncnc(NC3CCN(Cc4ccccc4)CC3)c2c1C
- activation [1]: 240% (active)
- activation [2]: 199% (active)
- outcome [3]: inactive
- outcome [4]: inactive
- outcome [5]: inactive
- outcome [6]: inactive
- outcome [7]: inactive
- outcome [8]: inactive
- outcome [9]: inactive
- outcome [10]: inactive
- outcome [11]: inactive
- activation [12]: 145% (active)
- outcome [13]: inactive
- outcome [14]: inactive
- outcome [15]: inactive
- outcome [16]: inactive

Compound: Cc1sc2ncnc(NCC(C)(C)N3CCOCC3)c2c1C
- activation [1]: 178% (active)
- activation [2]: 109% (active)
- outcome [3]: inactive
- outcome [4]: inactive
- outcome [5]: inactive
- outcome [6]: inactive
- outcome [7]: inactive
- outcome [8]: inactive
- outcome [9]: inactive
- outcome [10]: inactive
- outcome [11]: inactive
- activation [12]: 62.7% (active)
- outcome [13]: inactive
- outcome [14]: inactive
- outcome [15]: inactive
- outcome [16]: inactive
